According to PubChem BioAssay:

What follows are compounds tested against Carbonic anhydrase 2 (Homo sapiens) (UniProt P00918) (assay: compounds binding carbonic anhydrase 2 – biochemical, small-molecule microarray, Alexa647-labelled CAII, profiling panel (AID 1122)). Conditions: CAII-A647 binding fluorescence, higher = more signal.

Compound	composite z-score
C=C(COC)/C(=C/C[C@H](OC(C)=O)c1ccc(CO)o1)c1cc(C(=O)OC)ccc1OC	0.654
O=C(NCCN1CCOCC1)C1N=C(c2ccc(OCCCO)cc2)N(c2ccccc2)O1 (stereo not given)	0.835
COCCOC(=O)N1C(=O)[C@@]2(c3cc(C#CCCO)ccc31)[C@H](C(=O)N1CCCCCCC1)[C@H]1C(=O)O[C@H](c3ccccc3)[C@H](c3ccccc3)N1[C@@H]2c1ccc(OCCO)cc1	0.549
COc1cc(Br)cc(C(O)C2C=CC3C(=O)N(C)C(=O)C3N2N2CCCCC2)c1OC (stereo not given)	0.707
C=C(C)[C@@H]1CC=C(C(O)C2C=CC3C(=O)N(C)C(=O)C3N2Nc2ccccc2)CC1 (stereo not given in full)	0.372
O=C(N1CCCCC1)[C@]1(Cc2ccccc2)N=C(c2ccc(OCCCO)cc2)O[C@@H]1c1ccccc1	0.225
CC(C)c1ccc(NN2C(C(O)c3ccc(B(O)O)cc3)C=CC3C(=O)N(c4ccccc4)C(=O)C32)cc1 (stereo not given)	0.493
C=CCNC(=O)[C@@H]1[C@H]2C(=O)O[C@H](c3ccccc3)[C@H](c3ccccc3)N2[C@H](c2ccccc2OCCO)[C@@]12C(=O)N(C(=O)OCCOC)c1ccccc12	0.395
CC(C)C(O)C1C=CC2C(=O)N(c3ccccc3)C(=O)C2N1Nc1ccc([N+](=O)[O-])cc1 (stereo not given)	0.719
COC(=O)[C@@]1(Cc2ccc(OC)cc2)[C@@H]2C(=CC(=O)[C@H]2CC(=O)C(=O)N2CCCC2)CN1C(=O)c1ccccc1	0.558
COC(=O)[C@@]1(Cc2ccc(OC)cc2)[C@H]2c3cc(C(=O)N(C)C)n(Cc4ccc(S(C)(=O)=O)cc4)c3C[C@H]2CN1C(=O)c1ccccc1	0.725
COCCOC(=O)N1C(=O)[C@@]2(c3cc(C#CC4(O)CCCCCC4)ccc31)[C@H](c1ccc(OCCO)cc1)N1[C@H](c3ccccc3)[C@H](c3ccccc3)OC(=O)[C@H]1[C@@H]2C(=O)N1CCN(c2ncccn2)CC1	0.497
COc1ccc(C#Cc2ccc3c(c2)[C@]2(C(=O)N3)[C@H](C(=O)Nc3nc4ccccc4s3)[C@H]3C(=O)O[C@H](c4ccccc4)[C@H](c4ccccc4)N3[C@@H]2c2ccc(O)cc2)cc1	0.406
OCCCC1=CC(c2cccs2)N(Cc2cc3c(cc2Br)OCO3)CC1 (stereo not given)	0.509
CCN(CC)c1ccc(N2CC=CC34O[C@@H]5C=CCCOC(=O)C5[C@H]3C(=O)N(CCCCCCO)[C@@H]4C2=O)cc1 (stereo not given in full)	0.885
CCCCCN1CC=CC23O[C@@H]4/C=C\CCC(C)OC(=O)C4[C@H]2C(=O)N(C(C)CO)[C@@H]3C1=O (stereo not given in full)	0.536
CC(C)OC(=O)C=C1C[C@@H](c2ccccn2)O[C@@H](c2ccccn2)O1	0.775
C=CCOC(=O)[C@H]1[C@@H]2C(=O)O[C@@H](c3ccccc3)[C@@H](c3ccccc3)N2[C@@H](c2ccc(OCCOC(=O)[C@@H]3C[C@@H]4C(=O)N[C@@H](CCCCNC(C)=O)C(=O)N4[C@@H]3c3ccc(O)cc3)cc2)[C@]12C(=O)Nc1ccccc12	0.638

Compound	composite z-score
Cc1nc2cc(Br)ccc2c(=O)o1	0.633
C=CCOC(=O)[C@H]1[C@@H]2C(=O)O[C@@H](c3ccccc3)[C@@H](c3ccccc3)N2[C@@H](c2ccc(OCCOC(=O)[C@H]3C[C@H]4C(=O)N[C@@H](CCCCNC(C)=O)C(=O)N4[C@H]3c3ccc(O)cc3)cc2)[C@]12C(=O)Nc1ccc(I)cc12	0.253
C=C[C@@H](COC(=O)OC(C)(C)C)N(Cc1ccc(OC)cc1)S(=O)(=O)c1ccc(Br)cc1	-0.0303
COc1ccc([Si](C)(C)[C@H]2[C@H](CCO)O[C@@]3(C(=O)N(Cc4ccc(N(C=O)c5ccccc5)cc4)c4ccccc43)[C@@H]2C)cc1	-0.0062
COCCOC(=O)N1C(=O)[C@@]2(c3cc(C#Cc4ccc(OC)cc4)ccc31)[C@H](c1ccc(OCCO)cc1)N1[C@H](c3ccccc3)[C@H](c3ccccc3)OC(=O)[C@H]1[C@@H]2C(=O)N1CCN(c2ncccn2)CC1	0.357
COc1ccc(C#Cc2ccc3c(c2)[C@]2(C(=O)N3)[C@H](c3ccccc3OCCO)N3[C@H](c4ccccc4)[C@H](c4ccccc4)OC(=O)[C@H]3[C@@H]2C(=O)Nc2nc3ccccc3s2)cc1	0.327
CCCC[C@@H]1C[C@H]1[C@@H](NC(=O)C(C)(C)C)c1ccc(C(F)(F)F)cc1	0.289
COC(=O)C(CC#Cc1ccc2c(c1)[C@]1(C(=O)N2)[C@H](c2ccc(OCCO)cc2)N2[C@H](c3ccccc3)[C@H](c3ccccc3)OC(=O)[C@H]2[C@@H]1C(=O)Nc1nc2ccccc2s1)C(=O)OC	0.546
COc1ccc(CCNC(=O)[C@@]2(Sc3ccc(C)cc3)CC(=O)N(C(C)C)[C@@H]2c2ccc(CO)cc2I)cc1	0.304
COC(=O)[C@@]1(Cc2ccc(F)cc2)[C@H]2c3cc(C(=O)N4CCCC4)n(Cc4ccc(S(C)(=O)=O)cc4)c3C[C@H]2CN1C(=O)c1ccccc1	0.718
O=C1c2ccccc2[C@](Cc2ccccc2I)(C(=O)NCCN2CCOCC2)[C@H](c2ccc(CO)cc2)N1C1CCCCC1	0.548
COC(=O)[C@@]1(CCS(=O)(=O)c2ccccc2)N=C(c2ccc(OCCCO)cc2)O[C@H]1c1ccccc1CN=[N+]=[N-]	0.691
COCCOC(=O)N1C(=O)[C@@]2(c3cc(C#CCNC(N)=O)ccc31)[C@H](C(=O)Nc1nc3ccccc3s1)[C@H]1C(=O)O[C@H](c3ccccc3)[C@H](c3ccccc3)N1[C@@H]2c1ccc(OCCO)cc1	0.382
CC(C)NC(=O)[C@@H]1c2ccccc2C(=O)N(C2Cc3ccccc3C2)[C@H]1c1ccc(CO)cc1	0.492
CC(C)=CCCC(C)=CC(O)C1C=CC2C(=O)N(C)C(=O)C2N1Nc1ccccc1 (stereo not given)	0.435
[N-]=[N+]=NCc1ccccc1C[C@]1(C(=O)N2CCCCC2)N=C(c2ccc(OCCCO)cc2)O[C@H]1c1ccccc1N=[N+]=[N-]	0.593
CCOC(=O)C[C@H]1[C@H](OC(=O)c2ccc(C(=O)c3ccccc3)cc2)[C@@H](NC(=O)CC(C)C)c2cc(OCCCO)ccc2N1C(=O)c1ccc2ccccc2n1	0.232
